From article PMC8769072, “Proteome‐scale mapping of binding sites in the unstructured regions of the human proteome” (Molecular Systems Biology, 2022)

molecular target: PEX14 16-84, O75381
Sequence (O75381 16-84): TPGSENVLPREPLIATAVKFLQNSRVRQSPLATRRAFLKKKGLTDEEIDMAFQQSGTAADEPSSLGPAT

Selected by phage display, active:
EVQTENHAPWSISDYF [AGGF1, Q8N302] confidence 2
EMEKNWQELLHETKQR [SYCE3, A1L190] confidence 2
VLMESLKSIWSSSMMH [SMG7, Q92540] confidence 3
ELHHIWQSQQRLQPVA [IRF5, Q13568] confidence 3
STPLPEPHIDLELVWR [C9orf131, Q5VYM1] confidence 2
PPPSPEDLAELWGHGV [CHTF18, Q8WVB6] confidence 3
WEEEFGREMRRQLWLE [FAM186B, Q8IYM0] confidence 2
GHPELSEAELQQLYAS [ZFHX4, Q86UP3] confidence 2
DMQLLWEKAVQQHQHG [SUGP1, Q8IWZ8] confidence 2
GGLEGWWLASLHGRQG [NEDD9, Q14511] confidence 4
ELEEEWLKEAGLSNLF [ARHGAP18, Q8N392] confidence 2
RMDEAWEQSRAPGPVH [RIMBP2, O15034] confidence 2
SATVPDQEELGEVWQR [HECW2, Q9P2P5] confidence 3
LSGEHAYLQSSWNLLD [CACNA1H, O95180] confidence 2
DLSEAWMQANYDPLSD [ELOA2, Q8IYF1] confidence 3
MAAVWQQVLAVDARYN [WDR13, Q9H1Z4] confidence 3
GAAASLSEAWLRAGEG [SPIDR, Q14159] confidence 2
VKDLEEHWQRHLARTT [EVI5, O60447] confidence 3
SLPEGLDMERRWGQVS [NR3C2, P08235] confidence 2
DAEERGEQALQDAWQK [KRT77, Q7Z794] confidence 2
LNSYEAEWDMVNTVSF [TBC1D15, Q8TC07] confidence 2
DPNDQVAMGRQWLAIQ [AATF, Q9NY61] confidence 3
QLQEAWLAEAQVPDDE [ETV5, P41161] confidence 3
AGSQAQELAEAWEGAR [RIMBP3, Q9UFD9] confidence 2
RMEKLEGYWGEAQSLA [PPP1R9B, Q96SB3] confidence 3
LTEREWADEWKHLDHA [CBFA2T2, O43439] confidence 4
DSHVSLETEWGQYWDE [ARHGAP27, Q6ZUM4] confidence 3
SEQNKLGELWEEMALS [GPATCH2L, Q9NWQ4] confidence 3
KLEHTWKALVHDGDTV [PIP5K1C, O60331] confidence 3

molecular target: SIN3A 295-383, Q96ST3
Sequence (Q96ST3 295-383): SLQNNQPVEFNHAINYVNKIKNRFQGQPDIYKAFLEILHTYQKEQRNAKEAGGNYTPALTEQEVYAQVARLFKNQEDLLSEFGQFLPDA

Selected by phage display, active:
LQALLAATSTAGSQDI [SNTA1, Q13424] confidence 2
DFSSLLHALSFEQILQ [DENND2D, Q9H6A0] confidence 2
